The record followed here is PubChem BioAssay (NCI).

Values joined by “and” are separate entries in the source; they are usually repeats but may differ in a detail not shown here. Equal entries are not always repeated. About 83,000 compounds went through this panel and 20% of them were active in at least one assay; those are over-represented in the sample as a whole.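 Assay: single dose, 48 h. Readout: percent growth (0 = no net growth; negative = cell death). Active: <10.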 Active and inactive are the calls of the source.

The test system of the test is MDA-MB-468 breast. As to the kind of experiment: NCI-60 one-dose screen, 48 h (100 = growth as untreated, 0 = no growth, -100 = all killed). The following applies: 10 µM unless noted.
Regarding `CC1(C)COB(OCC(C)(C)COB2OCC(C)(C)CO2)OC1`, the growth was 114% (inactive). To `CC(=O)CC(C)(C)c1ccc(Cl)cc1` belongs 90.4% (inactive); to `COc1ccc(NC(=O)Cn2cc(CN3C(=O)c4ccc([N+](=O)[O-])cc4C3=O)nn2)cc1`, 110% (inactive).

Consider `Clc1ccc(Cc2ccncc2)cc1`, for which the growth is 99.2% (inactive). The result for `COc1cc(/C=C/c2cc(O)c3cc(C(C)=O)c(=O)oc3c2)cc2c1O[C@]1(C)CC[C@@H](O)C(C)(C)[C@H]1C2` reads 65% (inactive).

In the case of `O=C(c1ccc(Br)cc1)C(Br)C(c1ccc(Cl)cc1)C(c1ccccc1)[N+](=O)[O-]` (stereo not given), the growth was 80.7% (inactive). Turning to `N=C(N)c1ccc(-c2ccc(-c3ccc(Cl)c(Cl)c3)o2)nc1`, the growth was -17% (active). The result for `CC12OC(CC(O)C1O)n1c3ccccc3c3c4c(c5c6ccccc6n2c5c31)C(=O)N(CCN1CCOCC1)C4=O` (stereo not given) reads -30.4% (active); that for `COc1nc(OC)nc(-c2cc(C(=O)c3ccc(Br)cc3)n3cc(C)cc(C)c23)n1`, 51% (inactive); that for `O=C1CC[C@@H]2CCCC[C@@H]2C1`, 125% (inactive). The result for `O=S(=O)(Cc1ccccc1)c1ccccc1` reads 102% (inactive); that for `CCn1c(=S)[nH]c2c(=O)n(C)c(=O)n(C)c21`, 100% (inactive).

`COc1c(O[C@@H]2OC(CO)[C@H](O)[C@H](O)C2O)cc2oc3cc(O)c(CC=C(C)C)c(O)c3c(=O)c2c1CC=C(C)C` (stereo not given in full): the growth was 99.8% (inactive). To `CCC(C)NCC(=O)O` (stereo not given) belongs 100% (inactive).

For the molecule `c1ccc2c(-c3nc(-c4c[nH]c5ncccc45)cs3)c[nH]c2c1`, the growth is 108% (inactive). To `CCCCCCCCCCCCOB(OCCCCCCCCCCCC)OCCCCCCCCCCCC` belongs 99.2% (inactive).

In the case of `CC(C)(C)OC(=O)CN1CCc2c(sc3ncnc(N4CCN(c5ccc(F)cc5)CC4)c23)C1`, the growth was 92.3% (inactive).

Consider `COc1cc(OC)c(/C=C/S(=O)(=O)Cc2cnc(OC)c(N)c2)c(OC)c1`, for which the growth is 23.6% (inactive). `c1ccc(CNc2ncnc3ccc(-c4cnc5[nH]ncc5c4)cc23)cc1`: the growth was 50.7% (inactive). Take `CCOC(=O)COc1c(C)cc(SSc2cc(C)c(OCC(=O)OCC)c(C)c2)cc1C`: the growth was 109% (inactive). To `Nc1ccc(-c2nc3ccc4[nH]ncc4c3c3c2CCCC3)cc1F` belongs 7.24% (active). As for `COc1ccc2nc(Cl)cc(C)c2c1`, the growth is 94.1% (inactive) and 91.3% (inactive). To `Clc1ccc(C2CC(c3cccc(Nc4ccncc4)c3)=NN2c2ccc(Cl)cc2)cc1` (stereo not given) belongs -35.3% (active); to `Cn1ccnc1C(=O)/C=C/c1ccc(NC(=O)Nc2ccccc2)cc1`, -45.8% (active).

Turning to `Cc1nc2ccc(Cl)cn2c1-c1nnc(SCc2ccc([N+](=O)[O-])cc2)o1`, the growth is 48.9% (inactive).
